Growth data for 14 compounds are collected here from PubChem BioAssay (NCI).

Among the test systems are NCI-H23 lung; NCI-H226 lung; NCI-H322M lung; NCI-H460 lung; HOP-92 NSCLC; NCI-H522 lung; A549/ATCC NSCLC; 786-0 renal; COLO 205 colon; HOP-62 NSCLC.
Holding throughout (assay): NCI-60 one-dose screen, 48 h (100 = growth as untreated, 0 = no growth, -100 = all killed)
Common to all, as to conditions: 10 µM unless noted

Molecules are shown by their SMILES. About 83,000 compounds went through this panel and 20% of them were active in at least one assay; those are over-represented in the sample as a whole.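 Activity criterion: percent growth below 10, measured after cells in 96-well plates were exposed to a single compound concentration for 48 hours.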 Unmarked numbers belong to inactive results. The source made the active and inactive calls.

`Cc1ccc2nc(NC(=O)CSc3nc(-c4ccccc4)c(C#N)c4nnnn34)sc2c1`: the growth in the assay with NCI-H23 lung was 103%; in the assay on NCI-H226 lung, 94.7%; in the assay with NCI-H322M lung it was 108%; in the assay with NCI-H460 lung it was 104%; in the assay on HOP-92 NSCLC it was 106%; in the assay with NCI-H522 lung it was 89.4%. Also, the growth with A549/ATCC NSCLC was 104%; with 786-0 renal, 114%; with COLO 205 colon it was 121%.

Regarding `Cc1ccc2c(=O)cc(C(=O)Nc3sc4c(c3C(=O)NCc3cccnc3)CCCC4)oc2c1C`, the growth is 101% with NCI-H23 lung; 107% with NCI-H226 lung; 103% with NCI-H322M lung; 109% in the assay with NCI-H460 lung; 97.3% in the assay on HOP-92 NSCLC; 98.4% in the assay with A549/ATCC NSCLC. The figures for the growth in the assay on 786-0 renal and in the assay on COLO 205 colon were 108% and 110%, respectively.

Consider `C=C(c1ccc(OC)c(/C=C/C(=O)c2ccc3c(c2)OCO3)c1)c1cc(OC)c(OC)c(OC)c1`, for which the growth in the assay with NCI-H23 lung was 15.9%; in the assay on NCI-H226 lung, -40.4% (active); with NCI-H322M lung, 35.1%; in the assay with NCI-H460 lung it was 0.841% (active); in the assay with HOP-92 NSCLC, 12.7%; in the assay with NCI-H522 lung, 5.55% (active). In addition, the results for the growth in the assay with A549/ATCC NSCLC, with 786-0 renal and in the assay with COLO 205 colon were 27.3%, 12.6% and 5.33% (active), respectively.

As to `O=C(c1c[nH]c2ccccc12)c1n[nH]c(=S)n1-c1cccc(Br)c1`, the growth with NCI-H23 lung is 87.2%; in the assay with NCI-H226 lung, 83.1%; in the assay on NCI-H322M lung, 77.7%; with NCI-H460 lung, 75%; in the assay with HOP-92 NSCLC, 84.2%; with NCI-H522 lung, 80%. Moreover, the growth was 86.5% in the assay on A549/ATCC NSCLC, 103% in the assay with 786-0 renal and 99% with COLO 205 colon.

With `CCN(CC)CCCN1C(=O)c2c(c(C)c3c(oc4ccc(O)cc43)c2C)C1=O`, the growth in the assay with NCI-H23 lung was 92.7%; with NCI-H226 lung it was -44.7% (active); in the assay on NCI-H322M lung it was 81.3%; in the assay with NCI-H460 lung, -25.9% (active); in the assay with HOP-92 NSCLC, 69.3%; in the assay with NCI-H522 lung it was 80%. For the same compound, the values for the growth with A549/ATCC NSCLC, with 786-0 renal and with COLO 205 colon were -76.8% (active), -72.6% (active) and 64%, respectively.

Take `COc1cccc(/C=C/C(=O)c2cc3c(N)c(C(=O)Nc4cccc5ccccc45)sc3nc2C)c1`: the growth was 28.4% in the assay on NCI-H23 lung; 36.4% in the assay on NCI-H226 lung; 41.1% in the assay with NCI-H322M lung; -0.349% (active) with NCI-H460 lung; 68.8% with HOP-92 NSCLC; 12% with NCI-H522 lung. The values for the growth with A549/ATCC NSCLC, in the assay with 786-0 renal and with COLO 205 colon were 20.3%, 3.42% (active) and 33.9%, respectively.

As to `C=C1C(=O)O[C@H]2[C@H]1CC/C(CNC(=O)c1c[nH]c3ccc(F)cc13)=C\CC[C@@]1(C)O[C@@H]21`, the growth is 14.2% in the assay on NCI-H23 lung; 25.9% in the assay with NCI-H226 lung; 82.9% in the assay on NCI-H322M lung; 85.7% in the assay with NCI-H460 lung; -42.3% (active) with HOP-92 NSCLC; -73.9% (active) in the assay on NCI-H522 lung. In addition, the figures for the growth in the assay on A549/ATCC NSCLC, with 786-0 renal and in the assay on COLO 205 colon were 46.6%, -59.5% (active) and -78.6% (active), respectively.

Take `Cc1nc2ccccc2c(/C=C/c2ccccc2)c1C(=O)/C=C/c1ccccc1`: the growth in the assay with NCI-H23 lung was 28.7%; with NCI-H226 lung it was 65.1%; with NCI-H322M lung, 43.8%; in the assay on NCI-H460 lung, -20.8% (active); in the assay on HOP-92 NSCLC it was 79.6%; in the assay on NCI-H522 lung, 15.9%. Besides, the growth with A549/ATCC NSCLC was 23.2%; with 786-0 renal, 31.5%; in the assay on COLO 205 colon it was 15.7%.

`CCOC(=O)c1c(C)c2c(n1Cc1ccccc1)CSCC2=O`: the growth is 4.82% [100 µM] (active) in the assay with NCI-H23 lung; -5.37% [100 µM] (active) in the assay on NCI-H226 lung; 36.4% [100 µM] in the assay on NCI-H322M lung; -21.1% [100 µM] (active) in the assay on NCI-H460 lung; -19.4% [100 µM] (active) in the assay with HOP-92 NSCLC; 16.5% [100 µM] in the assay with NCI-H522 lung. For the same compound, the growth with A549/ATCC NSCLC is 20.2% [100 µM]; in the assay on 786-0 renal, -11.2% [100 µM] (active); with COLO 205 colon it was -53.3% [100 µM] (active).

With `C=C1C(=O)O[C@H]2[C@H]1CC/C(COC(=O)CSCSCC(=O)OC/C1=C/CC[C@@]3(C)O[C@H]3[C@H]3OC(=O)C(=C)[C@@H]3CC1)=C\CC[C@@]1(C)O[C@@H]21`, the growth was 24.6% with NCI-H23 lung; -7.99% (active) in the assay on NCI-H226 lung; 79.1% in the assay on NCI-H322M lung; 13.6% in the assay on NCI-H460 lung; -13.3% (active) with HOP-92 NSCLC; -77.8% (active) in the assay with NCI-H522 lung. The figures for the growth with 786-0 renal and in the assay on COLO 205 colon were -6.8% (active) and -65.5% (active), respectively.

For the compound `CCOC(=O)C1=C(C)C(Cl)=N/C1=C\c1[nH]c(Cl)c(C)c1C(=O)OCC`, the growth with NCI-H23 lung was 98.2%; in the assay with NCI-H226 lung, 65.1%; in the assay on NCI-H322M lung it was 100%; with NCI-H460 lung it was 108%; with HOP-92 NSCLC, 87.8%; in the assay on NCI-H522 lung, 77.5%. For the same compound, the growth is 78% in the assay on A549/ATCC NSCLC, 97.7% in the assay on 786-0 renal and 107% in the assay on COLO 205 colon.

For the compound `CCCCNC(=O)Oc1ccc(/C(=C(/C)Cc2ccc(OC)cc2)c2ccc(OCCN3CCCCCC3)cc2)cc1`, the growth was 85% in the assay with NCI-H23 lung; 101% in the assay with NCI-H226 lung; 97.1% with NCI-H322M lung; 85.6% with HOP-62 NSCLC; 53.8% in the assay with NCI-H460 lung; 53.3% in the assay with HOP-92 NSCLC. Further, the growth in the assay with 786-0 renal was 76.3%; with COLO 205 colon, 57%.

Turning to `COc1ccc(C2CC(c3cc(OC)c(OC)c(OC)c3)=NO2)cc1OCCCCOc1cc2c(cc1OC)C(=O)N1CCC[C@H]1C=N2` (some centres not stated), the growth in the assay with NCI-H23 lung was -16% (active); with NCI-H226 lung, -0.71% (active); in the assay with NCI-H322M lung it was 17.4%; with NCI-H460 lung, -14.8% (active); in the assay with HOP-92 NSCLC, 20.3%; in the assay with NCI-H522 lung, -32.5% (active). Moreover, the results for the growth with A549/ATCC NSCLC, in the assay on 786-0 renal and in the assay on COLO 205 colon were 20%, -35.3% (active) and -32.9% (active), respectively.

`COc1cccc(-c2cc(-c3cccc(Cl)c3)c(C#N)c(=O)[nH]2)c1`: the growth in the assay with NCI-H23 lung is 86.7%; in the assay with NCI-H226 lung, 91.4%; in the assay on NCI-H322M lung, 89.5%; in the assay with HOP-62 NSCLC, 68.5%; in the assay on NCI-H460 lung, 78.5%; in the assay on HOP-92 NSCLC, 51.7%. Besides, the growth in the assay on 786-0 renal was 88.8%; in the assay with COLO 205 colon it was 111%.
